PubChem BioAssay (Tox21)
Where “and” joins values, the source holds several entries; their conditions need not be identical. Identical values can stand only once. Results filed as inconclusive are left out. Some structures have more than one record in an assay (separate samples or runs), and their calls can disagree. Calls of active or inactive are those of the source. Unless noted, calls come from the whole dose curve; as a rule, active = well fitted curve in the direction sought with a large enough effect in the repeat runs; inconclusive = weak or mixed curves; inactive = no such curve, though single readings can be large; an effect the other way counts as inactive or inconclusive.

Columns and labels:
[1] = qHTS assay to identify small molecule agonists of the androgen receptor (AR) signaling pathway in the presence of an antagonist - cell viability counter screen (AID 1259379); note: nearly all actives have a fitted effect of over 25% in size; note: potency is the fitted concentration of half-maximal effect;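 for activity change, negative = cytotoxicity: MDA-kb2 human breast cancer cells carrying an MMTV luciferase reporter; series mostly up to about 92 µM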
Outline: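 Nilutamide-containing (3.0uM final) MDA-kb2 cultures, 3,000 cells/well, were treated with compounds across 15 concentrations. After 16 hr at 37C with no CO2, cell viability was determined by CellTiter-Fluor fluorescence in the luciferase assay wells.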

[2] = qHTS assay to identify small molecule antagonists of the estrogen receptor beta (ER-beta) signaling pathway - cell viability counter screen (AID 1259382);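 note: HEK293T cells carrying ER-beta-UAS-bla reporter stimulated with estradiol; series mostly up to about 92 µM; nearly all actives have a fitted effect of over 55% in size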
Outline: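 Viability is scored by CellTiter-Glo luminescence (30 min, room temperature) in ER-beta-UAS-bla HEK293T wells already read for reporter fluorescence. Compound exposure lasts 16 hr at 37C alongside 1nM 17-beta-estradiol in charcoal-stripped serum medium.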

[3] = qHTS assay to identify small molecule agonists or antagonists of the thyroid stimulating hormone receptor (TSHR) signaling pathway - wild type cell line counter screen (AID 1259384; calls by dose curve)
Outline: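 Wild-type Hek293 cells, 800/well, 18 h at 37C, then compound with Ro20-1724 for 30 min RT. cAMP by HTRF (cAMP-d2/anti-cAMP cryptate), 1 h RT, fluorescence read. 15 concentrations, triplicates.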

[4] = target: Thyrotropin receptor (Homo sapiens) (UniProt P16473); experiment: qHTS assay to identify small molecule antagonists of the thyroid stimulating hormone receptor (TSHR) signaling pathway (AID 1259385; calls by dose curve; note: nearly all actives have a fitted effect of over 20% in size)
Thyrotropin receptor (Homo sapiens), sequence (P16473 whole entry, looked up): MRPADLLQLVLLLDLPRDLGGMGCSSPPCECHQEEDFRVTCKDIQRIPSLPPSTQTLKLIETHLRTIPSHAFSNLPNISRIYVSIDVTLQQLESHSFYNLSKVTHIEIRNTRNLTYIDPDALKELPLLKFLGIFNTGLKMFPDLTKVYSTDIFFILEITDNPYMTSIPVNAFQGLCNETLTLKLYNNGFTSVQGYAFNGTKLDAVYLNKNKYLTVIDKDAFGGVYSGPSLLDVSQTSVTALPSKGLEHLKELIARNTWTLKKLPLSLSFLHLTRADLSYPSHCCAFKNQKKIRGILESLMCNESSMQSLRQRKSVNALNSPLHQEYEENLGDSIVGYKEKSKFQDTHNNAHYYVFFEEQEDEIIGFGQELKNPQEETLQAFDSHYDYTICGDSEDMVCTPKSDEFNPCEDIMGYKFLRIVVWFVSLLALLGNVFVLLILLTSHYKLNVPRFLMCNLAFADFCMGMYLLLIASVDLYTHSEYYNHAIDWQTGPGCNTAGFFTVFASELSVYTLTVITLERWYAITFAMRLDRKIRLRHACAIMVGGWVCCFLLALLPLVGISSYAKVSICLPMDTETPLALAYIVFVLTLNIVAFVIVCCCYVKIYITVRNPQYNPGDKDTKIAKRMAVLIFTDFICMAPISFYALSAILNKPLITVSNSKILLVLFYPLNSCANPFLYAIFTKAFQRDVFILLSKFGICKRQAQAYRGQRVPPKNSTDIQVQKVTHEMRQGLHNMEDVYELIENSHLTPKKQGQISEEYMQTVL
Outline: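 TSHR-HEK293 cells (800/well) plated 18 h, then compounds with Ro20-1724 and TSH at 1.5 ng/mL final, 30 min at room temperature. cAMP quantified by HTRF (cAMP-d2/anti-cAMP-cryptate, 1 h); 15 concentrations in triplicate.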

[5] = target: Progesterone receptor (Homo sapiens) (UniProt P06401); experiment: qHTS assay to identify small molecule agonists of the progesterone receptor (PR) signaling pathway (AID 1346784; calls by dose curve; note: nearly all actives have a fitted effect of over 30% in size; note: potency is the fitted concentration of half-maximal effect)
Progesterone receptor (Homo sapiens), sequence (P06401 whole entry, looked up): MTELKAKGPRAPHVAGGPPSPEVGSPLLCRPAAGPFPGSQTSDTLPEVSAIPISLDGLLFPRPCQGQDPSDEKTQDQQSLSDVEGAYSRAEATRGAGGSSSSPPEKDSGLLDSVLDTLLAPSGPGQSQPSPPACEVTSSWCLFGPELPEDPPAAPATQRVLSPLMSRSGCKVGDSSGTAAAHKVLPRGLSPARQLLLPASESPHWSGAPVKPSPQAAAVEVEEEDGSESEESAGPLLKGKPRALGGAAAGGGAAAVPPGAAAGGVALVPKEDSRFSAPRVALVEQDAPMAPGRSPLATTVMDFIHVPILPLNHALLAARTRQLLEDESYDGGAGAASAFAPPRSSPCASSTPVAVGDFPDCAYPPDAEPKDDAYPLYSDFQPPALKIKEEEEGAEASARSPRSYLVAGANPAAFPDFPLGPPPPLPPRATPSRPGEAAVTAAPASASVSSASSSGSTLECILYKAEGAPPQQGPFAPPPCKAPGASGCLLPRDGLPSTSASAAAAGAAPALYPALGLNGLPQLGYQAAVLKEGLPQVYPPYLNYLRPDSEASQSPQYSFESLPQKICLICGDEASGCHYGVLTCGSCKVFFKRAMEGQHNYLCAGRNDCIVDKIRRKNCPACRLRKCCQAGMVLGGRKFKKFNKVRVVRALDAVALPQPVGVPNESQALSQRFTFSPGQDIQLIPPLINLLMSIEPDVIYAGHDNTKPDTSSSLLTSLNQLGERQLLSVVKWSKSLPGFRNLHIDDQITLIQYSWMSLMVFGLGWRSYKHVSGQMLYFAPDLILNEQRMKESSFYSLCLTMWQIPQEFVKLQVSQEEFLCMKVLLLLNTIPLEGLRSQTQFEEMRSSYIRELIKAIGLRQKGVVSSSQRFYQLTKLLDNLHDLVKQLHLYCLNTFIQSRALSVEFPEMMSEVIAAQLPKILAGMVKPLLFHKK
Outline: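 PR-UAS-bla HEK 293T cells carrying a UAS-driven beta-lactamase reporter were seeded in medium with 2% charcoal-stripped FBS, preincubated 6 hr at 37C, then exposed to compounds in DMSO for 16 hr; agonism was read by LiveBLAzer B/G FRET fluorescence.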

[6] = target: Progesterone receptor (Homo sapiens) (UniProt P06401); experiment: qHTS assay to identify small molecule antagonists of the progesterone receptor (PR) signaling pathway (AID 1346795; active = well fitted inhibition curve with a large enough effect in the signal ratio in the repeat runs, not every such curve was filed as active; the % refers to the signal ratio)
Outline: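 PR-UAS-bla HEK293T cells carrying a UAS-driven beta-lactamase reporter were plated in medium with 2% charcoal-stripped FBS and rested 6 hr at 37C. Compounds were added with 1 nM R5020 (final) for 16 hr, then FRET substrate loaded 2 hr at room temperature.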

[7] = qHTS assay to identify small molecule antagonists of the progesterone receptor (PR) signaling pathway - cell viability counter screen (AID 1346798); note: nearly all actives have a fitted effect of over 50% in size; note: potency is the fitted concentration of half-maximal effect; for activity change, negative = cytotoxicity: series mostly up to about 92 µM
Outline: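 PR-UAS-bla HEK293T cells in medium with 2% charcoal-stripped FBS were treated with compounds plus R5020 for 16 hr at 37C. Cell viability was then read by CellTiter-Glo luminescence after 30 min at room temperature in the same wells.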

[8] = qHTS assay to identify small molecule agonists of the progesterone receptor (PR) signaling pathway - cell viability counter screen (AID 1346799; calls by dose curve; note: nearly all actives have a fitted effect of over 45% in size; note: potency is the fitted concentration of half-maximal effect)
Outline: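 PR-UAS-bla HEK293T cells, 3,000 per well in medium with 2% charcoal-stripped FBS, were preincubated 6 hr at 37C, then exposed to compounds for 16 hr; viability was read as CellTiter-Glo luminescence after 30 min at room temperature.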

[9] = qHTS assay to identify small molecule antagonists of the TGF-beta/Smad signaling pathway - cell viability counter screen (AID 1346824); note: nearly all actives have a fitted effect of over 50% in size
Outline: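 SBE-bla HEK 293T cells, incubated overnight, then compound plus 0.25 ng/mL TGF-beta1 (stock added) for 5 hr at 37 C. Viability was read in the same wells by CellTiter-Glo luminescence after 30 min at room temperature.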

[10] = qHTS assay to identify small molecule agonists of the TGF-beta/Smad signaling pathway - cell viability counter screen (AID 1346829); note: top concentration of the series differs between compounds; nearly all actives have a fitted effect of over 45% in size
Outline: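 Compound-treated SBE-bla HEK 293T cells (5 hr, 37 C) were assessed for viability with CellTiter-Glo in parallel with the reporter read.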

[11] = qHTS assay to identify small molecule agonists of the TGF-beta/Smad signaling pathway (AID 1346859; active = well fitted activation curve with a large enough effect in the signal ratio in the repeat runs, not every such curve was filed as active; the % refers to the signal ratio; note: series mostly up to about 77 µM)
Outline: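 HEK 293T cells stably carrying a beta-lactamase reporter driven by the Smad binding element were seeded overnight, exposed to DMSO-dissolved compounds for 5 hr at 37 C, 5% CO2, then loaded with FRET substrate for 2 hr at room temperature.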

[12] = target: Thyrotropin-releasing hormone receptor (Homo sapiens) (UniProt P34981); experiment: qHTS assay to identify small molecule antagonists of the thyrotropin-releasing hormone receptor (TRHR) signaling pathway (AID 1346877; active = well fitted inhibition curve with a large enough effect in the repeat runs, not every such curve was filed as active; note: series mostly up to about 51 µM)
Thyrotropin-releasing hormone receptor (Homo sapiens), sequence (P34981 whole entry, looked up): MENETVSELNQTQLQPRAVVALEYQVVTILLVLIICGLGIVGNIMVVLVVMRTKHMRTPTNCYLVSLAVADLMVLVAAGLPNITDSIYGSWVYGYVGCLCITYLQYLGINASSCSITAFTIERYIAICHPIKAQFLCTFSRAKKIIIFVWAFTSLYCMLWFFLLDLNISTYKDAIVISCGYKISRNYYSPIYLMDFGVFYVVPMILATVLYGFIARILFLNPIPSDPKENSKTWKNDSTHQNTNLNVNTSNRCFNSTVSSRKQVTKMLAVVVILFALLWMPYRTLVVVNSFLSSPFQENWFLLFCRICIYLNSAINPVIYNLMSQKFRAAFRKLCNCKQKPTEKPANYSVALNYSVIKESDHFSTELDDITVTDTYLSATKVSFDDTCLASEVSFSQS
Outline: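 Kinetic fluorescence (3 min, 1 s resolution) following stimulation with TRH at 1 nM final; HEK293 cells bearing human TRHR; 5 min compound preincubation at RT; concentration-response over 15 points, triplicates.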

[13] = target: Thyrotropin-releasing hormone receptor (Homo sapiens) (UniProt P34981); experiment: qHTS assay to identify small molecule agonists of the thyrotropin-releasing hormone receptor (TRHR) signaling pathway (AID 1346891; calls by dose curve; note: series mostly up to about 58 µM)
Outline: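 TRHR-expressing HEK293 cells were plated 18 h at 37 °C/5% CO2, loaded with calcium dye 2 h at 37 °C, then given compound in DMSO; fluorescence was read kinetically for 3 min at 1 s intervals.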

[14] = Caspase-3/7 induction in HepG2 cells by small molecules, qHTS assay (AID 1346978); note: nearly all actives have a fitted effect of over 15% in size
Outline: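 Wild-type HepG2 cells, 2,000/well, settled 5 hr at 37 C and 5% CO2, then compound-treated for 17 hr; caspase-3/7 activity read by luminescent Caspase-Glo 3/7 after 30 min at room temperature.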

[15] = target: Androgen receptor (Homo sapiens) (UniProt P10275); experiment: qHTS assay to identify small molecule agonists of the androgen receptor (AR) signaling pathway in the presence of an antagonist (AID 1259381; calls by dose curve; note: nearly all actives have a fitted effect of over 15% in size; note: potency is the fitted concentration of half-maximal effect)
Androgen receptor (Homo sapiens), sequence (P10275 whole entry, looked up): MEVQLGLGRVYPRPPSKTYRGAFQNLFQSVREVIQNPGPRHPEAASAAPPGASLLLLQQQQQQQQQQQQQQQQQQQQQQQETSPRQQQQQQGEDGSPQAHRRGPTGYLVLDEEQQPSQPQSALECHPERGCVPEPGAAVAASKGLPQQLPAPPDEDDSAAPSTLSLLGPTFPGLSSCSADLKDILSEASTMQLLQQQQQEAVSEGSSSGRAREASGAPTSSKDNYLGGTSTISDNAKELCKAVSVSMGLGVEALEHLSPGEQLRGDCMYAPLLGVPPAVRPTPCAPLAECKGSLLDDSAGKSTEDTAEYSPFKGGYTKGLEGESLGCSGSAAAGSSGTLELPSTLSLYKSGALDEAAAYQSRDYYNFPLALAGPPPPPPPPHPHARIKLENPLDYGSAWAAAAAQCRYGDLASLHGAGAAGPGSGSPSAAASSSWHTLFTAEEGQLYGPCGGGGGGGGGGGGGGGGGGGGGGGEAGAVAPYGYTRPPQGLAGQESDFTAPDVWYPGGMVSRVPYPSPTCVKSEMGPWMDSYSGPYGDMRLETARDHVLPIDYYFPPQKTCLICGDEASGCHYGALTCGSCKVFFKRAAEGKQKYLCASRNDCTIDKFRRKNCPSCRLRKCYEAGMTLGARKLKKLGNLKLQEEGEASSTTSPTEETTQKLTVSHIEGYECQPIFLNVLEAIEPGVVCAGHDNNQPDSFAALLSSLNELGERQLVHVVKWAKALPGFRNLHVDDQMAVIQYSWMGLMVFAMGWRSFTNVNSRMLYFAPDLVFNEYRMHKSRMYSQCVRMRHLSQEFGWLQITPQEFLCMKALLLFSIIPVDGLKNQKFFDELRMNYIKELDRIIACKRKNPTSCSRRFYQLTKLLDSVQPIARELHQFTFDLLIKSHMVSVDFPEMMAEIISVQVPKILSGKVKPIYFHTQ
Outline: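 Reporter-gene luminescence from MDA-kb2 cells exposed 16hr at 37C (0% CO2) to 15-point compound titrations with 3.0uM final nilutamide as AR antagonist.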

[16] = qHTS assay to identify small molecule agonists of the estrogen receptor alpha (ER-alpha) signaling pathway in the presence of an antagonist - cell viability counter screen (AID 1259386);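 note: cells exposed to compounds for 22 h at 37 °C before the viability read; nearly all actives have a fitted effect of over 30% in size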; note: potency is the fitted concentration of half-maximal effect; for activity change, negative = cytotoxicity: series mostly up to about 92 µM
Outline: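 In this counter screen, compound effects on VM7Luc4E2 viability were tested in the presence of the antagonist ICI-182,780 at 10.0nM final. Compounds were dosed at 15 concentrations, exposure lasted 22hr, and the CellTiter-Fluor signal was read.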

[17] = Human pregnane X receptor (PXR) small molecule agonists, qHTS cell viability counter screen (AID 1346977); note: nearly all actives have a fitted effect of over 50% in size; note: potency is the fitted concentration of half-maximal effect
Outline: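 PXR-Luc HepG2 cells in medium with 5% charcoal-stripped FBS were pre-incubated 5hr, then exposed to compounds for 24hr at 37C. Viability was read in the same wells by CellTiter-Fluor fluorescence, reagent added after 23hr with a 1hr incubation.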

[18] = qHTS assay to identify small molecule agonists of the estrogen receptor beta (ER-beta) signaling pathway - cell viability counter screen (AID 1259380); note: nearly all actives have a fitted effect of over 30% in size; note: potency is the fitted concentration of half-maximal effect
Outline: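 Steps: plate ER-beta-UAS-bla HEK293T cells, rest 6 hr; add compounds in DMSO; incubate 16 hr at 37C, 5% CO2; add FRET substrate 2 hr; add CellTiter-Glo, wait 30 min at room temperature; read luminescence.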

[19] = target: Estrogen receptor (Homo sapiens) (UniProt P03372); experiment: qHTS assay to identify small molecule agonists of the estrogen receptor alpha (ER-alpha) signaling pathway in the presence of an antagonist (AID 1259383; calls by dose curve; note: top concentration of the series differs between compounds; nearly all actives have a fitted effect of over 15% in size)
Estrogen receptor (Homo sapiens), sequence (P03372 whole entry, looked up): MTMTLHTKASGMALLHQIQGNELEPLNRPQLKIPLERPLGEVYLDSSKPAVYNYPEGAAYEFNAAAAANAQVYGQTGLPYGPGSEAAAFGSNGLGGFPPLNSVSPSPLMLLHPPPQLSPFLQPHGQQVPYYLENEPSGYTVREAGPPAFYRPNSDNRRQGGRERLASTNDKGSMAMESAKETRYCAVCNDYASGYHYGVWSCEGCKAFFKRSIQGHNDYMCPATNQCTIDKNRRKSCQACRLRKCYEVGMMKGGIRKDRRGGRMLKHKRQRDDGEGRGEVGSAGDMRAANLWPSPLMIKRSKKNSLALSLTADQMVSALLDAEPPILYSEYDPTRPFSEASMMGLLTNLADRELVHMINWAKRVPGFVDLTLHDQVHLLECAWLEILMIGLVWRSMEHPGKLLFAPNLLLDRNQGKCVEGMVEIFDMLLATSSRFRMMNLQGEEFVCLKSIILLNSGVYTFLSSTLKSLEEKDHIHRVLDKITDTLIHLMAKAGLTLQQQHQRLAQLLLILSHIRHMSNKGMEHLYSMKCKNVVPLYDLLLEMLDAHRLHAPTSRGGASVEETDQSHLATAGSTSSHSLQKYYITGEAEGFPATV
Outline: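 Readout was ERE-driven luciferase luminescence in VM7Luc4E2 cells, which express full-length ER-alpha endogenously. Compounds were tested at 15 concentrations for 22hr alongside 10.0nM ICI-182,780 (final concentration).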
% is set by controls: 0 for no effect and ±100 for the full control effect.

CS(=O)(=O)Nc1ccc([N+](=O)[O-])cc1Oc1ccccc1
inactive: Potency [2] | outcome [3] | outcome [4] | Potency [5] | Potency [6] | Potency [7] | Potency [8] | Potency [9] | Potency [10] | outcome [11] | outcome [12] | Potency [13] | Potency [14]
active: Potency [1] 26.6 µM

O=c1c(-c2ccc(O)cc2)coc2cc(O)ccc12
inactive: Potency [1] | Potency [15] | Potency [2] | outcome [3] | outcome [4] | Potency [16] | Potency [5] | Potency [6] | Potency [7] | Potency [8] | Potency [9] | Potency [10] | Potency [17] | Potency [14]

CC1CC(OC(=O)c2ccccc2O)CC(C)(C)C1 (stereo not drawn)
inactive: Potency [1] | Potency [18] | Potency [2] | outcome [3] | outcome [4] | Potency [5] | Potency [7] | Potency [8] | Potency [9] | Potency [10] | outcome [11] | outcome [12] | Potency [13] | Potency [17] | Potency [14]

CC(C)Cc1ccccc1
inactive: Potency [1] | Potency [18] | Potency [2] | Potency [19] | outcome [3] | outcome [4] | Potency [16] | Potency [5] | Potency [6] | Potency [7] | Potency [8] | Potency [9] | Potency [10] | outcome [11] | outcome [12] | Potency [13] | Potency [17] | Potency [14]

CS(=O)(=O)c1ccc([C@@H](O)[C@@H](CO)NC(=O)C(Cl)Cl)cc1
inactive: Potency [1] | Potency [18] | Potency [2] | Potency [19] | Potency [16] | Potency [5] | Potency [7] | Potency [8] | Potency [9] | Potency [10] | Potency [17] | Potency [14]

CCC(=O)O
inactive: Potency [1] | Potency [2] | Potency [19] | Potency [16] | Potency [7] | activity change, negative = cytotoxicity [8] -3.72% [at 19 µM] | Potency [9] | Potency [10] | outcome [11] | Potency [17] | Potency [14]

CC(C)(C)C(=O)C1C(=O)c2ccccc2C1=O
active: Potency [1] 60.5 µM | Potency [16] 60.5 µM and 61.1 µM | Potency [17] 50.1 µM
inactive: Potency [2] | Potency [19] | outcome [3] | outcome [4] | Potency [5] | Potency [6] | Potency [7] | Potency [8] | Potency [9] | Potency [10] | outcome [11] | Potency [14]

Cc1cc(NS(=O)(=O)c2ccc(N)cc2)no1
inactive: Potency [1] | Potency [18] | Potency [2] | outcome [3] | Potency [16] | Potency [5] | Potency [6] | Potency [7] | Potency [8] | Potency [9] | Potency [10] | outcome [11] | Potency [17] | Potency [14]

CC(C)(N=C=O)c1cccc(C(C)(C)N=C=O)c1
68 µM (active) and inactive: Potency [18]
inactive: Potency [1] | Potency [2] | outcome [3] | outcome [4] | Potency [16] | Potency [5] | Potency [7] | Potency [8] | Potency [9] | Potency [10] | outcome [12] | Potency [13] | Potency [17] | Potency [14]

C=C(C#N)C(=O)OCC
inactive: Potency [1] | Potency [2] | outcome [3] | outcome [4] | Potency [16] | Potency [5] | Potency [6] | Potency [7] | Potency [8] | Potency [9] | Potency [10] | outcome [12] | Potency [13] | Potency [17] | Potency [14]

S=c1nc[nH]c2nc[nH]c12
active: Potency [7] 8.41 µM | Potency [8] 4.74 µM and 11.9 µM
inactive: Potency [1] | Potency [19] | outcome [3] | outcome [4] | Potency [5] | outcome [11] | outcome [12] | Potency [13] | Potency [17] | Potency [14]

O=C(O)c1cc(-c2ccccc2)nc2ccccc12
inactive: Potency [1] | Potency [18] | Potency [2] | outcome [3] | outcome [4] | Potency [7] | Potency [8] | Potency [9] | Potency [10] | outcome [12] | Potency [13] | Potency [17] | Potency [14]
55.1 µM (active) and inactive: Potency [15]
779 nM (active) and inactive: Potency [5]

C=C(C)C(=O)OCC(CC)(COC(=O)C(=C)C)COC(=O)C(=C)C
inactive: Potency [1] | Potency [18] | Potency [2] | outcome [3] | outcome [4] | Potency [5] | Potency [7] | Potency [8] | Potency [9] | Potency [10] | outcome [12] | Potency [13] | Potency [17] | Potency [14]

CCCCCCOC(C)=O
inactive: Potency [1] | Potency [2] | Potency [19] | outcome [3] | outcome [4] | Potency [5] | Potency [6] | Potency [9] | Potency [10] | outcome [11] | Potency [17] | Potency [14]
inactive and 8.63 µM (active): Potency [8]

CC1(C)CC(N=C=O)CC(C)(CN=C=O)C1 (stereo not drawn)
inactive: Potency [1] | Potency [18] | Potency [2] | Potency [19] | outcome [3] | outcome [4] | Potency [16] | Potency [5] | Potency [7] | Potency [8] | Potency [9] | Potency [10] | outcome [12] | Potency [13] | Potency [17] | Potency [14]
